Source: PubChem (National Center for Advancing Translational Sciences (NCATS))
TbPYK inhibitor – qHTS of Trypanosoma Brucei Inhibitors. Potency, µM (series often up to 76.8 µM), for the others: at the top dose activity, negative = inhibition, hits mostly inhibitors. 0.12% of 410,000 active. pyruvate kinase (Trypanosoma brucei), Q57TT1. TbPYK enzyme, Kinase-Glo Plus ATP luminescence, 45 min; also: nearly all actives have a fitted effect of over 50% in size
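TbPYK + substrate in 50 mM TEA pH 7.2, 100 mM KCl, 10 mM MgCl2, 0.05% BSA, 0.01% Tween-20; cpd pinned; ADP 130 uM final; 45 min RT; Kinase-Glo Plus 10 min; luminescence endpoint.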
AMA1-RON2 inh – qHTS for Inhibitors of AMA1-RON; Towards Development of Antimalarial Drug Lead: Primary Screen; AlphaScreen AMA1-biotinylated RON2 peptide binding; Potency, µM (top dose mostly 58.2 µM), for inactives: at the top dose activity change, negative = inhibition, actives largely listed as inhibitors; Plasmodium falciparum AMA1 (3D7) - RON2 peptide interaction; 0.2% of 360,000 active;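 also: 0% = vehicle wells and -100% = peptide control; nearly all actives have a fitted effect of over 45% in size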
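AMA1 (3D7) with his tag at 25 nM final met compounds first, then biotinylated RON2 peptide at 25 nM; detection used donor plus acceptor beads, 10 µg/mL apiece, read by AlphaScreen after 30 min at room temperature.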
Vaccinia mCherry – qHTS for Stage-Specific Inhibitors of Vaccinia Orthopoxvirus: mCherry Reporter Primary qHTS. Vaccinia virus mCherry reporter infection, fluorescence. Potency, µM (highest dose often 36.5 µM), for inactives: top-dose activity change, negative = inhibition, usual class: inhibitors. 0.63% of 310,000 active. AID 720579, 2013; calls by dose curve; tested in A549 cells; also: nearly all actives have a fitted effect of over 35% in size
RE007 growth inh – qHTS Assay for Inhibitors of the HIV-1 protein Vpr | Potency, µM (titrated, usually from 92.2 µM), without a hit: top-dose activity change, negative = less growth, most hits filed as inhibitors | AID 651644, 2012 | S. pombe RE007 Vpr strain, BacTiter-Glo ATP luminescence, 24 h | 0.21% of 360,000 active; active = well fitted falling curve with a large enough effect; inconclusive = small, poorly fitted or top-dose-only effect; inactive = no such curve, though single readings can be large or run the other way; also: nearly all actives have a fitted effect of over 50% in size
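Fission yeast RE007 carrying one integrated HIV-1 vpr copy, seeded at OD 0.01 in PMG+AL medium with 23 nL pinned compound. Grown 24 h at 30 degrees; viability read by BacTiter-Glo luminescence after 5 min.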
LmPK inh – qHTS Assay for Inhibitors of Leishmania Mexicana Pyruvate Kinase (LmPK). Q27686. purified LmPK, Kinase-Glo ATP luminescence, 1 h. Potency, µM (series often up to 57.5 µM), inactives show at the highest dose activity change, negative = inhibition, most hits filed as inhibitors. 0.37% of 290,000 active. AID 1721, 2009
Target sequence (Q27686 whole entry, looked up): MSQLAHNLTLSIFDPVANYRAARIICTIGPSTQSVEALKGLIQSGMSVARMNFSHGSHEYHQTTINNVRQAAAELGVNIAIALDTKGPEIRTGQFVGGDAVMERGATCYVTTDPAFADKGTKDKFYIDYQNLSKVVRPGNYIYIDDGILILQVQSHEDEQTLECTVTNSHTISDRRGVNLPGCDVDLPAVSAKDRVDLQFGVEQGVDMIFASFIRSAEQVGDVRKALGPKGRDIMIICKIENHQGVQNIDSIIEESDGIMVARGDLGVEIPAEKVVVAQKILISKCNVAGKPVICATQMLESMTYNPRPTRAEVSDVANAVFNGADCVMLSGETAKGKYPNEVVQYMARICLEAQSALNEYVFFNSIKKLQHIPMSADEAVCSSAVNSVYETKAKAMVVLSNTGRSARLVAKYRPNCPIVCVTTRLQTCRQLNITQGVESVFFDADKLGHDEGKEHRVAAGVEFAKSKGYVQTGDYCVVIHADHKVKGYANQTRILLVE
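ATP generated from ADP (0.1 mM) and PEP (0.5 mM) by 0.1 nM LmPK over 1 h at room temperature (pH 7.2 imidazole buffer) was detected by coupled luciferase luminescence. Values were normalized to uninhibited and no-enzyme wells.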
VACV Venus inh – qHTS for Stage-Specific Inhibitors of Vaccinia Orthopoxvirus: Venus Reporter Primary qHTS; 0.46% of 330,000 active; Potency, µM (titrated, usually from 36.5 µM), without a hit: at the top dose activity change, negative = inhibition, most hits filed as inhibitors; Vaccinia virus Venus reporter expression, fluorescence; calls by dose curve; tested in A549 cells; also: nearly all actives have a fitted effect of over 30% in size
The depositor's hits bear a star; i = inactive; ? = inconclusive; . = not tested or not shown; [ ] = dose if it differs, or a comment. The list is not random: actives were taken first. Their share in the collection is about 1.3%. Unless noted, calls follow the shape of the dose curve; as a rule, active = well fitted curve in the direction sought with a large enough effect; inconclusive = small, poorly fitted or top-dose-only effect, or another doubt; inactive = no such curve, though single readings can be large; an effect the other way counts as inactive or inconclusive. Unless noted, % is scaled to controls: 0 for no effect and ±100 for the full control effect; potency is read from the fitted curve at half-maximal effect.

SMILES	TbPYK inhibitor	AMA1-RON2 inh	Vaccinia mCherry	RE007 growth inh	LmPK inh	VACV Venus inh
c1c2c(cc3sc(N4CCOCC4)nc13)OCCO2	?	-7.0%	.	?	14.1µM*	.
COc1ccc(C2=NO[C@@H]3C(=O)N(c4ccc5c(c4)OCCO5)C(=O)[C@H]23)cc1OC	2.2%	-8.7%	.	3.5%	-8.8%	.
CC(c1ccc(F)cc1)n1c(-c2ccc3ccccc3n2)n[nH]c1=S (centres undefined)	-12.6%	29.5%	-20.6%	9.2%	11.2µM*	-12.3%
Cc1nn(C)c(=O)n1-c1ccc(OCc2ccccc2)cc1	-16.9%	-4.7%	.	-9.7%	14.1µM*	.
CCC1CN(CCNC(=O)c2cc(C(C)C)nn2C)Cc2cc(OC)ccc2O1 (centres undefined)	.	.	-19.0%	.	.	-18.9%
O=[N+]([O-])c1ccc(S(=O)(=O)c2cccc(C(F)(F)F)c2)nc1	1.7%	-20.5%	-20.3%	39.8µM*	.	?
Cc1oc(=O)c(NC(=O)c2ccc(Cl)cc2)cc1C(=O)c1ccccc1	?	-0.5%	.	28.2µM*	-0.7%	.
Cc1ccc(C(=O)Cc2ccccc2)c(O)c1	3.3%	19.0%	-3.2%	-13.6%	.	-7.3%
CCN1CCN(c2ccc(S(=O)(=O)N3CCCCC3)cc2NC(=O)c2ccccc2)CC1	-5.6%	-3.1%	i	2.2%	.	-10.6%
C=CCC[C@H](Cc1ccc(F)cc1)C(=O)OC[C@@H](NC(=O)[C@@H](CC=C)CC(=O)N[C@@H](CO)Cc1ccccc1)C(C)(C)C	-0.4%	0.0%	?	3.8%	.	10µM*
O=C1/C(=C\c2ccccc2)CN(C(=O)CCN2CCCCC2)C/C1=C/c1ccccc1	-8.0%	-1.3%	12.6µM*	16.7%	.	11.2µM*
Cn1cccc1/C=N/n1c(-c2ccc(Cl)cc2)n[nH]c1=S	?	34.2%	.	13.0%	-15.0%	-7.1%
Cc1ncc2c(c1CNS(=O)(=O)N(C)C)CCN(C(=O)/C=C/c1ccccc1F)C2	.	.	-19.1%	.	.	-9.3%
C=CCC[C@H](Cc1ccc(F)cc1)C(=O)OC[C@@H](NC(=O)[C@@H](CC=C)CC(=O)N(CCO)Cc1ccccc1)C(C)(C)C	4.4%	60.9%	?	0.9%	.	12.6µM*
CC(O)(COc1ccccc1)c1ccc2c(c1)CN(Cc1ccc3nsnc3c1)CCO2 (centres undefined)	.	.	-11.6%	.	.	5.6%
Cc1cccc(N2CCc3c2nc2ccc(Br)cc2c3N)c1	-14.2%	-3.9%	11.2µM*	-12.0%	1.8%	?
COc1cccc(OC)c1C(=O)NC(C)C12CC3CC(CC(C3)C1)C2 (centres undefined)	-0.9%	-14.1%	-16.9%	10µM*	-2.6%	-8.9%
CN(CCc1ccccc1)c1cc2c(c3c1ccn3C)C1CCC2C1 (centres undefined)	-9.7%	15.8µM*	27.3%	-28.1%	.	5.7%
COCc1c(C(=O)N2CCN(C3CCCCC3)CC2)cnn1-c1ncc(C)c(-c2cccs2)n1	.	.	-1.7%	.	.	-10.9%
CC(=O)OC[C@]12CCC(C)=C[C@H]1O[C@@H]1[C@H](O)[C@@H](OC(C)=O)[C@@]2(C)[C@]12CO2	3.6%	37.1%	?	3.16µM*	0.0%	3.16µM*
C=CCn1c(CSc2ccc(C)cc2)n[nH]c1=S	3.98µM*	95.2%	.	14.1%	-12.9%	.
COc1ccc(CN2CCCC(n3cc(C(=O)NC4CCCC4)nn3)C2)c2ccccc12 (centres undefined)	.	.	i	.	.	-18.9%
COc1ccc2nc(NC(=O)c3cccs3)sc2c1	3.9%	-0.6%	i	?	12.6µM*	-17.7%
O=C(NCC1(N2CCOCC2)CCCC1)c1cnn(-c2nccc(-c3cccs3)n2)c1C1CC1	.	.	-10.9%	.	.	10.4%
Cc1nnc(N2CCC(C(=O)NCCc3ccccc3)CC2)c2nn(-c3ccccc3)c(C)c12	6.5%[15.4 µM]	.	-14.9%	.	.	0.6%
SMILES	TbPYK inhibitor	AMA1-RON2 inh	Vaccinia mCherry	RE007 growth inh	LmPK inh	VACV Venus inh
Cc1[nH]c(=O)c(C#N)c2c1CCCC2	-2.6%	5.1%	.	-2.3%	-6.7%	.
O=C(NC(=S)Nc1ccc(F)c(Cl)c1)C1CC1	5.0%	-0.3%	i	-19.0%	1.9%	-11.4%
Cc1ccc(C(=O)Nc2cc3ccccc3oc2=O)cc1	?	-6.6%	-4.3%	13.2%	12.6µM*	-23.7%
COc1ccccc1NC(=O)CSc1oc(-c2ccc(F)cc2)nc1S(=O)(=O)c1ccc(Br)cc1	-9.0%	.	14.1µM*	.	.	?
Oc1cc2c(cc1O)[C@H]1c3ccccc3CN[C@@H]1CC2	.	.	i	.	4.47µM*	-7.3%
Cn1ccc2c(N(Cc3ccccc3)Cc3ccccc3)cc3c(c21)C1CCC3C1 (centres undefined)	5.0%	?	12.9%	-15.8%	.	-6.0%
CCc1nnc(N/N=C/c2cccs2)n1N	-7.0%	37.0%	22.4µM*	-9.6%	0.4%	?
S=c1[nH]c(-c2ccccc2)cn1/N=C/c1ccncc1	?	62.8%	-22.3%	2.6%	4.47µM*	-12.1%
Cc1ccc(NC2Sc3ccccc3NC2=O)cc1 (centres undefined)	14.1µM*	-2.5%	-20.6%	25.7%	-9.3%	-13.5%
Cc1cc(C)cc(C(=O)NCCn2cc(C(=O)N3CCSCC3)nn2)c1	.	.	-17.0%	.	.	-18.5%
Cc1ncc2c(c1CNC(=O)CN1CCCC1)CCN(C(=O)c1ccc(F)cc1F)C2	.	.	-7.2%	.	.	12.7%
CC(=O)Nc1ccc2c(c1)CCc1ccccc1-2	0.0%	-5.0%	-26.2%	-18.1%	-1.3%	-6.5%
C=CCn1c(-c2ccc(Cl)cc2)c[nH]c1=S	?	12.9%	.	7.8%	7.94µM*	.
CCN1CCN(c2ccc(S(=O)(=O)N3CCCCC3)cc2NC(=O)c2ccc([N+](=O)[O-])s2)CC1	-7.2%	-3.1%	8.91µM*	10.1%	.	10µM*
COc1ccc(CNC(=O)C2CCN(c3nnc(C)c4c(C)n(-c5ccc(C)cc5)nc34)CC2)cc1	9.0%	.	-16.8%	.	.	-13.8%
CN(c1cc2c(c3c1ccn3C)C1CCC2C1)C1CCCCC1 (centres undefined)	-2.9%	15.8µM*	9.3%	?	.	-1.9%
